Source: PubChem BioAssay (National Center for Advancing Translational Sciences (NCATS))
Shown are actives, neighbours in structure and some others; about 3.1% of the full set was active somewhere.
TSHR antag: antagonists of human thyroid stimulating hormone receptor; AID 504810; activity change, negative = inhibition, % at 11.5 µM; actives 0.2% (n = 330,000); TSHR-expressing cells, TSH-stimulated cAMP HTRF, 2 h; stronger effect = lower value;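 active means activity change below a set negative limit, meaning inhibition stronger than a set level, cut at about -70% in these data; inconclusive means activity change between two set negative limits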
Target sequence (P16473 whole entry, looked up): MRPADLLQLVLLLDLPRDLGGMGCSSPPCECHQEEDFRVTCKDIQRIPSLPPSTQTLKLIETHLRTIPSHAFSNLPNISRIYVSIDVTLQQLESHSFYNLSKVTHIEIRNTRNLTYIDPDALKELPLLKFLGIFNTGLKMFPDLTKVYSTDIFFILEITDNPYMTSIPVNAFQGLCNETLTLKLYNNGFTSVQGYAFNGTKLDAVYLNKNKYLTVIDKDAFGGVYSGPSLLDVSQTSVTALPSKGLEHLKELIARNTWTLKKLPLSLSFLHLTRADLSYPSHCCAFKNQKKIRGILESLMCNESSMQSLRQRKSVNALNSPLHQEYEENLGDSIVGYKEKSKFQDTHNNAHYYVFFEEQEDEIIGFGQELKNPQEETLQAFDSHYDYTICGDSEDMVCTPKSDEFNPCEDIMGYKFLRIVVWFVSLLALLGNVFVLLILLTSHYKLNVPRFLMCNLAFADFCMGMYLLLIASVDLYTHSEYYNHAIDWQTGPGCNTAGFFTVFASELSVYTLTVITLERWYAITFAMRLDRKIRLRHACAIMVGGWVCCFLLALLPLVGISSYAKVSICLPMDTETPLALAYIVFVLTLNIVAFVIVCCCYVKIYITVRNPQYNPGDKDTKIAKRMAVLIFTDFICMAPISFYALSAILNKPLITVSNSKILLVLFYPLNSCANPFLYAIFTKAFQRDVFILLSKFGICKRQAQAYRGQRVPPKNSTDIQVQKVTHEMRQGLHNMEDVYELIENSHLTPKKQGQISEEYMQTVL
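Freshly harvested TSHR cells receive pin-tooled compound, then EC80 TSH at 4nM final. After 2 hours at 37 deg C, antibody in lysis buffer and cAMP-d2 are added; 30 minutes at ambient temperature precede the HTRF read.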
VDR inh: blocks the human vitamin D receptor; actives 0.93% (n = 400,000); VDR-SRC2-3 peptide fluorescence polarization, 2 h; AID 504847; P11473; Potency, µM, actives largely listed as inhibitors
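Signal is fluorescence polarization, reporting how far test compounds block the interaction of VDR with the SRC2-3 coregulator peptide after a 2 h room-temperature incubation.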
PLK1 PBD inh: PLK1 (human) polo-box domain binding inhibition; actives 2.8% (n = 360,000); Plk1 PBD binding of FITC phosphopeptide, fluorescence polarization; AID 720504; Potency, µM, hits mostly inhibitors; further: series mostly up to about 57 µM; nearly all actives have a fitted effect of over 65% in size
Vif-A3F inh: blocks the Vif interaction with APOBEC3F; HeLa A3F-eYFP + Vif (tagged APOBEC3F with the HIV-1 protein that degrades it), YFP fluorescence increase; Potency, µM (top dose mostly 46.1 µM); actives 0.2% (n = 390,000); AID 602313; further: nearly all actives have a fitted effect of over 65% in size
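HeLa cells stably expressing Vif plus C-terminally eYFP-tagged A3F were seeded, incubated overnight at 37 deg C, dosed with compound, incubated overnight again at 37 deg C. Yellow fluorescence (Ex 488/Em 500-530) reported blocked Vif-mediated A3F-eYFP degradation.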
Vif-A3G inh: inhibitors of Vif-APOBEC3G interaction. Q9HC16. HeLa A3G-eYFP + Vif (tagged APOBEC3G with the HIV-1 protein that degrades it), YFP fluorescence, overnight. Potency, µM (top dose mostly 46.1 µM), usual class: inhibitors. actives 0.076% (n = 410,000). AID 602310; further: nearly all actives have a fitted effect of over 60% in size
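HeLa cells stably expressing Vif and C-terminally eYFP-tagged A3G, seeded overnight at 37 deg C, then exposed to compound by pintool overnight at 37 deg C. Rise in yellow fluorescence (Ex 488/Em 500-530, Acumen) marks blocked Vif-driven A3G degradation.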
Hits are given with their value; n = inactive; u = inconclusive; x = not tested or not shown. Unless noted, the call rests on the fitted dose curve; in most records, active means well fitted curve in the direction sought with a large enough effect; inconclusive means small, poorly fitted or top-dose-only effect, or another doubt; inactive means no such curve, though single readings can be large; an effect the other way counts as inactive or inconclusive.

SMILES | TSHR antag | VDR inh | PLK1 PBD inh | Vif-A3F inh | Vif-A3G inh
COc1cc(OC)c(/C=C2\C(=O)Nc3ccccc32)c(OC)c1 | n | n | n | n | u
CC[C@H]1CN2CC[C@@H]1C[C@H]2[C@@H](O)c1ccnc2ccc(OC)cc12 | x | n | x | x | x
C[C@@]12CCC(=O)C=C1C=C[C@H]1[C@H]3CC[C@](O)(CCC(=O)O)[C@]3(C)CC[C@@H]12 | x | n | x | x | x
CC(C)c1ccc(N2C(=O)NC(=O)/C(=C/C=C/c3ccco3)C2=O)cc1 | n | n | 0.67µM | u | 8.9µM
O=C1C=C(N2CC2)c2ccccc2C1=O | x | x | 15µM | n | n
CCCC(C)C1(CC)C(=O)N=C(S)NC1=O (configuration not stated) | x | n | x | x | x
CCOP(=S)(OCC)N1CCOCCOCCN(P(=S)(OCC)OCC)CCOCCOCC1 | n | n | n | n | n
COc1ccc(N2C(=O)NC(=O)/C(=C\c3ccccc3[N+](=O)[O-])C2=O)cc1 | n | 50µM | 12µM | n | n
Brc1c(NC2=NCCN2)ccc2nccnc12 | n | 45µM | x | x | n
NC(=NCCc1ccc(I)cc1)SCCCc1cnc[nH]1 | x | n | x | x | x
COc1ccc(N2C(=O)NC(=O)/C(=C/c3ccc4c(c3)Cc3ccccc3-4)C2=O)cc1 | n | x | x | x | x
Cc1ccc(N2C(=O)NC(=O)/C(=C/C=C/c3ccco3)C2=O)cc1 | n | 25µM | u | u | u
Cc1cc(C)cc(N2C(=O)NC(=O)/C(=C\C=C\c3ccco3)C2=O)c1 | n | n | 1.7µM | n | u
CCCCCC[C@H]1C(=O)O[C@H](C)[C@H](NC(=O)c2cccc(NC=O)c2O)C(=O)O[C@@H](C)[C@H]1OC(=O)CC(C)C | x | n | x | x | x
O=c1[nH]sc2cc(F)ccc12 | n | 7.1µM | 3.8µM | n | n
C=C(C)[C@@]12OC3(c4ccccc4)O[C@@H]1[C@@H]1[C@@H]4O[C@]4(CO)[C@@H](O)[C@]4(O)C(=O)C(C)=C[C@H]4[C@@]1(O3)[C@H](C)[C@H]2OC(=O)/C=C/C=C/c1ccccc1 | x | n | x | x | x
Cn1cccc1/C=C1/C(=O)NC(=O)N(Cc2ccc(F)cc2)C1=O | n | n | u | n | n
O=C(COc1ccc(S(=O)(=O)N2CCOCC2)cc1)N1CCN(Cc2ccc3c(c2)OCO3)CC1 | n | n | n | n | n
CCc1ccccc1N1C(=O)/C(=C/c2ccc(N3CCN(C)CC3)o2)C(=O)NC1=S | n | n | n | u | n
C(=NC12CN3CN(CN(C3)C1)C2)c1cccs1 | n | n | n | n | n
CCCCN1C(=O)/C(=C\c2ccco2)C(=O)N(CCc2ccccc2)C1=O | n | n | 0.84µM | n | n
CCCCN1C(=O)/C(=C/C=C/c2ccco2)C(=O)NC1=S | n | u | 1.1µM | u | n
CC(C)c1ccc(N2C(=O)CC(=O)NC2=O)cc1 | n | n | n | n | n
CC[C@H](C)[C@H](NC(=O)[C@H](CCCN=C(N)N)NC(=O)[C@H](CCCN=C(N)N)NC(=O)[C@H](CC(C)C)NC(=O)[C@H](Cc1ccccc1)NC(=O)CNC(=O)CNC(=O)[C@@H](N)Cc1ccc(O)cc1)C(=O)N[C@@H](CCCN=C(N)N)C(=O)N1CCC[C@H]1C(=O)N[C@@H](CCCCN)C(=O)N[C@@H](CC(C)C)C(=O)N[C@@H](CCCCN)C(=O)O | x | n | x | x | x
CCCc1[nH]nc2c1C(c1ccc(OC)c(Cn3nnc4ccccc43)c1)C(C#N)=C(N)O2 (configuration not stated) | x | u | 12µM | n | n
SMILES | TSHR antag | VDR inh | PLK1 PBD inh | Vif-A3F inh | Vif-A3G inh
CCc1ccc(/C=C(/C#N)C(N)=S)cc1 | n | u | 7.5µM | n | n
COc1ccc(NC(=S)NC(NC(=O)CF)C(Cl)(Cl)Cl)cc1[N+](=O)[O-] (configuration not stated) | n | n | 30µM | n | n
O=C1NC(=O)N(Cc2ccc(F)cc2)C(=O)/C1=C\C=C\c1ccco1 | n | u | u | 10µM | u
CC/C(=C\C=C\[C@@H]1C=C[C@@H]2CCC[C@H]2[C@@H]1C(=O)c1ccc[nH]1)[C@@H]1O[C@@H]([C@@H](C)C(=O)O)CC[C@@H]1C | -72 | n | u | x | n
COc1ccc(CN2Cc3cnnn3-c3ccccc3C2C#N)cc1 (configuration not stated) | x | 20µM | n | n | u
CCOc1cc(C=C2C(=O)NC(=O)NC2=O)cc([N+](=O)[O-])c1O | n | x | x | x | x
CCCCCCCC/C=C\CCCCCCCC(=O)OC[C@@H](COP(O)(O)=S)OC | x | 18µM | x | x | x
O=C1C2CC=CCC2C(=O)N1SC(Cl)(Cl)Cl (configuration not stated) | x | 4µM | x | x | x
CCOC(=O)c1sc(=NC(=O)c2ccc(C)c(C)c2)n(C)c1C | n | n | 27µM | n | n
CCOC(=O)c1c(C)c(P(=S)(N2CCOCC2)N2CCOCC2)n(C)c1C | n | n | 27µM | n | n
Cc1ccccc1NC(=O)CCl | n | n | n | n | n
COC(=O)C1=C(N)Oc2cc(C)oc(=O)c2C12C(=O)Nc1ccccc12 (configuration not stated) | n | u | 24µM | n | n
O=C(CN1C(=O)S/C(=C\C=C\c2ccccc2)C1=O)Nc1ccccc1C(=O)O | n | 79µM | 19µM | n | n
CCc1ccc(N2C(=O)NC(=O)/C(=C\C=C\c3ccco3)C2=O)cc1 | n | u | 1.3µM | u | u
